A short description of test [1]: Her2 expression decrease, cell viability multiplex – SKBR3 breast tumor cells, AlphaScreen, ATP viability, primary screen (AID 461;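 active = Her2 level under about 52% in both replicate screens, with viability over 70% of control, limit read from the data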;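 for Her2 level: lower value means less Her2 protein in the cells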;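 for viability: percent of carrier control wells set as 100% viability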). The conditions noted are these: SKBR3 Her2 protein level, 18-24 h, measured here: SKBR3 viability, ATP luminescence, at 10 µM. Background: Alpha assays give light when donor and acceptor beads are brought close together.
Test [2] deals with Receptor tyrosine-protein kinase erbB-2 (Homo sapiens) (UniProt P04626). The test is described as above. The following applies: 18-24 h, at 10 µM, stronger effect = lower value.
Test [3] in a line: reduced viability of SK-BR-3 breast cancer cells – cell-based, 24 h, human, pilot screen (AID 572;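 active = viability at or below 10% of carrier control in both of two separate runs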;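 note: compound exposure lasted between 18 and 24 h rather than exactly 24 h; 100% = carrier-treated control wells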). The following applies: SK-BR-3 viability, CellTiter-Glo luminescence, at 10 µM, stronger effect = lower value. Background: Cellular ATP, detected with luciferase, serves as a proxy for viable cell number.
Test [4] can be described thus: HUVEC growth inhibition – cell-based, human, primary screen (AID 575;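 active = viability at or below 30% in both replicate assays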;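 note: 100% = median of untreated cell wells with 0.1% DMSO on each plate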). The conditions noted are these: HUVEC proliferation, CellTiter-Glo luminescence, 72 h; at 10 µM; stronger effect = lower value.
The nature of test [5]: H69AR cell proliferation blockers – human, duplicate replicates, primary screen (AID 580;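 active = viability at or under a set limit in both replicates, limit being median viability minus 3 SD, cut at about 48% in these data, passing the limit was not always enough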;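 note: 100% = mean luminescence of untreated wells and 0% = no signal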). The following applies: H69AR lung tumor cells viability, ATP luminescence, 72 h; at 10 µM; stronger effect = lower value.
Test [6] in a line: MRP1 drug-resistance reversers in H69AR cells – cell-based, doxorubicin co-treatment, pilot screen (AID 601;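 active = viability loss from added drug above about 55%, and viability with drug at most 40%, in both replicates, limit read from the data, passing the limit was not always enough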). The conditions noted are these: CellTiter-Glo, 72 h, at 10 µM; for differential viability (reversal): stronger effect = higher value.
The nature of test [7]: yeast transport mutant growth inhibition pilot in 384-well plates, post-Golgi transport modulator project (AID 636; in the data active = inhibition above about 31%). The following applies: absorbance 615 nm, about 18 h, stronger effect = higher value.
The nature of test [8]: growth suppression of yeast trafficking mutant, preliminary HTS, modulators of trafficking downstream of Golgi apparatus project, 1536-format plate, OD 615 nm (AID 637; in the data active = inhibition above about 30%). The following applies: yeast transport mutant growth, absorbance 615 nm, 18 h; stronger effect = higher value.
Test [9] can be described thus: S. cerevisiae growth inhibition in permissive medium (OD615), pilot counter-assay for S. cerevisiae lifespan shortening project, permissive growth control (AID 705;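 active = growth inhibition above 25% in both replicates, a cutoff set 3 SD above the mean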). The following applies: OD615, 24 h, at 10 µM, stronger effect = higher value.
Test [10] in a line: S. cerevisiae growth inhibition in restrictive medium, OD615, pilot screen, restrictive growth control, yeast lifespan reduction project (AID 706;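 active = growth inhibition above a set limit, 3 SD over mean compound inhibition, in both replicates, cut at about 43% in these data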;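 note: modified DeaD lifespan yeast strain shifted to restrictive glucose medium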). The conditions noted are these: OD615, 48 h, at 10 µM, stronger effect = higher value.
Test [11] in a line: doxorubicin toxicity protection in MRP-1 cells – H69AR cells, CellTiter-Glo, duplicate, MRP-1 activator project, pilot screen (AID 807;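 active = viability increase at or above a cutoff of the median across tested compounds plus 3 SD, cut at about 8.5% in these data, passing the limit was not always enough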;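 note: compound pretreatment 18-22 h then 72 h combined with doxorubicin; 0% = doxorubicin alone and 100% = vehicle without doxorubicin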). The following applies: H69AR viability with doxorubicin, CellTiter-Glo luminescence; at 10 µM; stronger effect = higher value.
Test [12] can be described thus: viability of HCT116 without oncogenic beta-catenin – human colon tumor cells, pilot screen (AID 823;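 active = cell viability at or below a set limit in both duplicate runs, the limit being the all-compound median minus 4 SD, cut at about 23% in these data, passing the limit was not always enough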;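 note: 0% = wells killed by 20 µM Hyamine and 100% = untreated DMSO cell wells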). The following applies: HCT116 beta-catenin knockout viability, CellTiter-Glo, 60 h; at 10 µM; stronger effect = lower value.
Test [13] can be described thus: viability of PTEN-null HCT116 cells – cell-based, HCT116 clonal line, CellTiter-Glo, pilot screen (AID 824;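 active = viability at or below 27.92% in each of two runs, the all-compound median minus 4 SD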;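 note: 0% = 20 µM Hyamine control and 100% = vehicle cell control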). The conditions noted are these: HCT116 PTEN-deleted viability, 60 h, at 10 µM, stronger effect = lower value.
A short description of test [14]: RAM pathway blockade in budding yeast – dse1pr::URA3 reporter, 5-FOA selection, pilot screen (AID 869).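 Note: 0% = DMSO wells with no growth and 100% = 10 µM 1-NA-PP1 with full growth; RAM network block rescues cells from 5-FOA so hits raise OD615 growth.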 The conditions noted are these: S. cerevisiae dse1pr::URA3 5-FOA growth, OD615, 2 d; at 10 µM; stronger effect = higher value; strain carries analog-sensitive mutant Cbk1 kinase.
The nature of test [15]: RAM signaling pathway blockade in yeast – S. cerevisiae, Pdr1DBD-CYC8 efflux-inhibited sensitized strain, primary screen (AID 1298;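 active = RAM network inhibition above 8.4% in each of two replicates, 3 SD over the compound average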;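 note: 0% = DMSO untreated cells without growth and 100% = 10 µM 1-NA-PP1 full growth; higher means more yeast growth rescued from 5-FOA killing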). The conditions noted are these: S. cerevisiae cbk1-as DSE1-URA3 strain, 5-FOA growth OD615, 2 d; at 50 µM; stronger effect = higher value.
Where [16] appears, read: H69AR cells + 2 uM doxorubicin, measured here: viability with 2 uM doxorubicin, stronger effect = lower value.
The mark [17] stands for this setting: H69AR cells, compound alone cytotoxicity.

Structures are written as SMILES. Records with an inconclusive call do not appear. Activity calls are given as the source filed them.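 Rule for the calls, unless noted: active = inhibition over a set limit, the all-compound mean plus 3 SD, in both replicate runs; inconclusive = over that limit in just one replicate run; inactive = at or under that limit in both runs.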

Sequence of Receptor tyrosine-protein kinase erbB-2 (Homo sapiens) (P04626 whole entry, looked up): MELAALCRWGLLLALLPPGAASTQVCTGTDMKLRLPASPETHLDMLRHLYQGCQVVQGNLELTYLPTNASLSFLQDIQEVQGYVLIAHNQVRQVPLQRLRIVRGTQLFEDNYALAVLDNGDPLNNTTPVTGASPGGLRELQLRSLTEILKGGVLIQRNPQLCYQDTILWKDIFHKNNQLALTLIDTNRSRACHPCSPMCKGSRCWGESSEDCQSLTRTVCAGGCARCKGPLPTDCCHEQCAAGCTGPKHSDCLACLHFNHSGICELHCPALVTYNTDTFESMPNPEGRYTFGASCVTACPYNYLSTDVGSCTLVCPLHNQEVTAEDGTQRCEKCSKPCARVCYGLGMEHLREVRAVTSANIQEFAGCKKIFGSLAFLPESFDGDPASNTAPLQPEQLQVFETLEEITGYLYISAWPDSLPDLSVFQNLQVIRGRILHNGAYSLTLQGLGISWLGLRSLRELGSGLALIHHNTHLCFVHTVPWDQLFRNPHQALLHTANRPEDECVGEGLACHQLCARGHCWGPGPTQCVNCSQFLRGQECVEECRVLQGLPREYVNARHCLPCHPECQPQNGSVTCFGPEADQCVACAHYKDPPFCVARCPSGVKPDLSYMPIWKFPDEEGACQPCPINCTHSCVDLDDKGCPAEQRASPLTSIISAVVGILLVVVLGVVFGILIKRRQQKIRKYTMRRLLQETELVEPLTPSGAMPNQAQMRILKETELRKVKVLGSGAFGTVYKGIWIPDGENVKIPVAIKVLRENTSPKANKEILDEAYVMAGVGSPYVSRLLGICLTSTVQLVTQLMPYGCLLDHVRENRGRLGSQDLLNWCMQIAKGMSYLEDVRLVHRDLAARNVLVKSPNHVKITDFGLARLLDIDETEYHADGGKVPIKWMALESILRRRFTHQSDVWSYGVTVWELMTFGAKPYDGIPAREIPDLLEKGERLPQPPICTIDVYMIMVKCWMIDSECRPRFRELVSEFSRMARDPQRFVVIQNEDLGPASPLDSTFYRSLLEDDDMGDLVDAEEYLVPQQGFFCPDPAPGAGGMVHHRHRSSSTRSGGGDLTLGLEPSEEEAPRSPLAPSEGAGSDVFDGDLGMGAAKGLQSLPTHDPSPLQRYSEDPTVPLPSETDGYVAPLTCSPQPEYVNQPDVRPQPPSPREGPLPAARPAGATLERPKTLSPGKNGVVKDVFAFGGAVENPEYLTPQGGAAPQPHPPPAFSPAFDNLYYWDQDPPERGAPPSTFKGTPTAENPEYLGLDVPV

For the compound `CCOC(=O)c1cccc(NC(=O)CNS(=O)(=O)c2cccs2)c1`, the viability was 95.5% in [1]; 95.5% (inactive) in test [3]; 97% (inactive) in [4]; 88.3% (inactive) in [5]; 90.4% in [6] (setting [16]); 88.3% in test [6] (setting [17]). For the same compound, the viability in test [12] is 102% (inactive); in test [13], 97.7% (inactive). Besides, the Her2 level in test [2] is 92% (inactive). For the same compound, the differential viability (reversal) in [6] (H69AR cells + 2 uM doxorubicin) was -2.06% (inactive). Besides, the inhibition in test [7] is -8.36% (inactive); in [8], -5.71% (inactive); in [14] it was 1.43% (inactive). The growth inhibition in test [9] is -0.595% (inactive); in test [10] it was -4.69% (inactive). For the same compound, the viability increase in test [11] was 0.66% (inactive). Also, the RAM network inhibition in test [15] was 0.44% (inactive).
On to `CCn1cc(C(=O)NCC2CCCO2)c(=O)c2cc(S(=O)(=O)N(C)C)ccc21` (stereo not given), for which the viability in [1] is 85.5%; in test [3], 85.5% (inactive); in test [4] it was 105% (inactive); in test [5], 88.6% (inactive); in [6] (setting [16]), 83.1%; in test [6] (setting [17]) it was 88.6%. The values for the viability in test [12] and in [13] were 101% (inactive) and 94.9% (inactive), respectively. In test [2], the Her2 level is 113% (inactive). Besides, the differential viability (reversal) in test [6] (H69AR cells + 2 uM doxorubicin) is 5.47% (inactive). The inhibition is -0.13% (inactive) in test [7], -3.83% (inactive) in test [8] and 2.33% (inactive) in test [14]. Further, the growth inhibition was -1.35% (inactive) in [9] and 1.3% (inactive) in test [10]. Also, in test [11], the viability increase was -0.77% (inactive). For the same compound, the RAM network inhibition in [15] is 1.14% (inactive).
On to `O=C(O)CC(NC(=O)c1ccccc1NC(=O)c1ccccc1)C(=O)O` (stereo not given), for which the viability is 86.5% in test [1]; 86.5% (inactive) in test [3]; 93.5% (inactive) in test [4]; 97.2% (inactive) in test [5]; 90.5% in test [6] (setting [16]); 97.2% in [6] (setting [17]). The viability is 108% (inactive) in test [12] and 96.5% (inactive) in test [13]. Besides, in test [2], the Her2 level was 154% (inactive). Moreover, the differential viability (reversal) in test [6] (H69AR cells + 2 uM doxorubicin) is 6.64% (inactive). Moreover, the inhibition was 3.97% (inactive) in test [7], 35.3% (active) in [8] and 0.785% (inactive) in test [14]. The growth inhibition is -0.82% (inactive) in [9] and -3.04% (inactive) in [10]. Besides, in test [11], the viability increase is -0.74% (inactive). For the same compound, the RAM network inhibition in test [15] was 0.47% (inactive).
`c1ccc(N2CCN(Cc3cn4cccnc4n3)CC2)cc1`: the viability in test [1] was 98%; in test [3], 98% (inactive); in test [4], 97.2% (inactive); in test [5], 97.6% (inactive); in test [6] (setting [16]), 93.9%; in test [6] (setting [17]), 97.6%. Moreover, the viability in [12] was 98% (inactive); in [13] it was 95.1% (inactive). Further, the Her2 level in test [2] was 94% (inactive). Further, the differential viability (reversal) in test [6] (H69AR cells + 2 uM doxorubicin) is 3.72% (inactive). For the same compound, the inhibition was -2% (inactive) in test [7], -6.07% (inactive) in test [8] and 0.465% (inactive) in test [14]. For the same compound, the growth inhibition is -10.3% (inactive) in [9] and -6.25% (inactive) in test [10]. Also, the viability increase in test [11] was 1.38% (inactive). Moreover, in [15], the RAM network inhibition is 6.85% (inactive).
Turning to `Cc1noc(C(=O)Nc2ccc3c(c2)OCO3)c1Cl`, the viability in [1] is 84.5%; in test [3], 84.5% (inactive); in test [4], 51.4% (inactive); in [5], 96.9% (inactive); in [6] (setting [16]), 97.2%; in test [6] (setting [17]), 96.9%. Besides, the results for the viability in test [12] and in test [13] were 95.9% (inactive) and 89.7% (inactive), respectively. Further, the Her2 level in [2] is 75% (inactive). For the same compound, in test [6] (H69AR cells + 2 uM doxorubicin), the differential viability (reversal) was -0.25% (inactive). The inhibition is -4.13% (inactive) in test [7], 1.67% (inactive) in [8] and 2.92% (inactive) in test [14]. The figures for the growth inhibition in [9] and in test [10] were -0.74% (inactive) and 6.31% (inactive), respectively. Further, in [11], the viability increase was -3.47% (inactive). Besides, the RAM network inhibition in test [15] was 5.2% (inactive).

For orientation: viability means a read-out of living cells in per cent, often relative to untreated cells. The inhibition is the change of the read-out against control, counted positive when it falls.

Source of the values: PubChem BioAssay.
